PubChem BioAssay (NCATS)
Inconclusive results are not listed. Where a structure was tested more than once in an assay, its records may differ in their call. Activity calls are given as the source filed them. Unless noted, calls come from the whole dose curve; as a rule, active = well fitted curve in the direction sought with a large enough effect; inconclusive = small, poorly fitted or top-dose-only effect, or another doubt; inactive = no such curve, though single readings can be large; an effect the other way counts as inactive or inconclusive.

Columns and labels:
[1] = qHTS profiling of the MIPE4 collection as inhibitors of Plasmodium falciparum (DD2) proliferation (Rep 2) (AID 743346; call rule not given here); conditions: P. falciparum Dd2 in erythrocytes, SYBR Green DNA, 72 h; at 28.5 µM unless noted
How it was run: (§1)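 Erythrocytes infected with P. falciparum (0.3% parasitemia, 2.5% hematocrit) incubated with compounds 72 h at 37 C, 5% CO2. Lysis with saponin/Triton buffer containing SYBR Green I, overnight at room temperature in the dark; DNA fluorescence (485/535 nm) normalised to 0.29 uM artemisinin and DMSO.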

[2] = qHTS profiling of the MIPE4 collection as inhibitors of Plasmodium falciparum (HB3) proliferation (AID 743347; call rule not given here;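 note: plate controls were DMSO vehicle wells for no effect and artemisinin wells for full effect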); conditions: P. falciparum HB3 in erythrocytes, SYBR Green DNA, 72 h; at 28.5 µM unless noted
How it was run: as §1

[3] = High-throughput drug toxicity screening in the BPDCN cell line Gen2.2 (AID 1224824; call rule not given here;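 note: cells exposed to compounds for 48 h before reading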); conditions: Gen2.2 BPDCN cells; at 45.8 µM (top of the series) unless noted
How it was run: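 Gen2.2 cells (500/well) in phenol red-free RPMI with 10% FBS were exposed to compounds for 48 h at 37 °C, 5% CO2. Viability was read by CellTiter-Glo luminescence and normalized to DMSO (100%) and 9.2 uM bortezomib (0%).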

[4] = High-throughput drug toxicity screening in the BPDCN cell line Cal-1 (AID 1224825; call rule not given here); conditions: Cal-1 BPDCN cell viability, qHTS; at 45.8 µM (top of the series) unless noted
How it was run: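 500 Cal-1 cells/well, RPMI + glutamine + 10% FBS (phenol red-free); cpd added by pin tool; 48 h, 37C, 5% CO2; CTG 15 min RT, lumi read. Normalised: DMSO 100%, bortezomib 9.2 uM 0%.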

[5] = qHTS assay for measurement of the activity of small molecule inhibitors on Zika virus induced Caspase-3 activity in human iPSC derived neural progenitor cells (hNPCs) (AID 1224857); conditions: hNPCs ZIKV-induced caspase-3/7, Caspase-Glo luminescence, 6 h; series mostly up to 45.7 µM; note: nearly all actives have a fitted effect of over 65% in size; note: potency is the fitted concentration of half-maximal effect
How it was run: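 hNPCs seeded 350 cells/well, cultured 16–20 h; compounds added 1 h before ZIKV (2 FFU/cell), 37 C 6 h. Caspase-Glo 3/7 luminescence after 30 min RT; % inhibition from induction scaled to uninfected (0%) and infected (100%) wells.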

[6] = qHTS assay for measurement of the activity of small molecule inhibitors on Zika virus induced Caspase-3 activity in human astrocytoma cells (AID 1224859); conditions: SNB-19 ZIKV-induced caspase-3/7, luminescence, 6 h; series mostly up to 45.7 µM; note: potency is the fitted concentration of half-maximal effect
How it was run: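 Luminescence read-out (Caspase-Glo 3/7, 30 min RT) of caspase activity in SNB-19 cells infected 6 h with ZIKV, 2 FFU/cell, after 1 h compound pretreatment; % inhibition from induction normalised to uninfected (0%) and infected (100%) wells.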

[7] = qHTS Screen of the MIPE 4.0 Collection Against Ewings Sarcoma (EW8) (AID 1259255); conditions: EW8 Ewing sarcoma viability, CellTiter-Glo, 48 h; series mostly up to 45.8 µM; note: nearly all actives have a fitted effect of over 35% in size; note: potency is the fitted concentration of half-maximal effect;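 for viability: 100% = DMSO-treated cells and 0% = medium-only wells without cells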
How it was run: (§2)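 After a 4 h attachment period in RPMI/5% FBS, cells were pin-dosed with test compounds; DMSO served as negative and 9.2 uM bortezomib (final) as positive control. Luminescent CellTiter-Glo signal at 48 h defined viability.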

[8] = qHTS Screen of the MIPE 4.0 Collection Against Ewings Sarcoma (TC32) (AID 1259256); conditions: TC32 Ewing sarcoma viability, CellTiter-Glo, 48 h; series mostly up to 45.8 µM; note: nearly all actives have a fitted effect of over 45% in size; note: potency is the fitted concentration of half-maximal effect
How it was run: as §2

[9] = qHTS assay to identify small molecule inhibitors of chordoma cells - UCH-1 (AID 1259355); conditions: UCH-1 chordoma viability, CellTiter-Glo, 48 h, combination, with auranofin plus four topoisomerase inhibitors; series mostly up to 46.1 µM; note: % is set by controls: 0 for no effect and ±100 for the full control effect; nearly all actives have a fitted effect of over 55% in size
How it was run: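 Seed 800 cells per well; incubate overnight at 37 C, 5% CO2. Add test compounds (15 concentrations), then the auranofin–topoisomerase-agent combination. Incubate 48hr, add CellTiter-Glo, wait 30min, read luminescence.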

[10] = qHTS assay to identify small molecule inhibitors of chordoma cells - UCH-2 (AID 1259356); conditions: UCH-2 chordoma viability, CellTiter-Glo ATP luminescence, 48 h; series mostly up to 46.1 µM; note: % is set by controls: 0 for no effect and ±100 for the full control effect
[11] = Identifying Small Molecule Inhibitors of Pancreatic Cancer Stem Cells (SN12C, Adherent) (AID 1259358); conditions: viability/growth inhibition; series mostly up to 46.1 µM;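 note: cell survival measured after 48 h of compound exposure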; note: potency is the fitted concentration of half-maximal effect
How it was run: (§3)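 Adherent (2D) versus sphere (3D) formats; spheres generated 14 d in SCM beforehand. Compound transferred by pin tool after 4 h, 48 h incubation, CellTiter-Glo endpoint.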

[12] = Identifying Small Molecule Inhibitors of Pancreatic Cancer Stem Cells (SN12C, Spheroid) (AID 1259360); conditions: Potency: SN12C spheroid viability; series mostly up to 46.1 µM;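 note: 100% = DMSO-treated cells and 0% = wells without cells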
How it was run: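 Spheroids grown 14 days in stem cell media on nonadherent hydrogel before screening; cells attached 4 h, then compound exposure 48 h at 37C, 5% CO2. CellTiter-Glo luminescence normalized to DMSO (no inhibition) and no-cell wells (full inhibition).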

[13] = P-glycoprotein substrates identified in KB-8-5-11 adenocarcinoma cell line, qHTS therapeutic library screen (AID 1346987); conditions: KB-8-5-11 (P-gp overexpressing) viability, CellTiter-Glo, 72 h; series mostly up to 44.5 µM; note: % is set by controls: 0 for no effect and ±100 for the full control effect; nearly all actives have a fitted effect of over 65% in size
How it was run: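 KB-8-5-11: colchicine-selected sub-line of KB-3-1 over-expressing P-gp; assay medium lacked colchicine. 72 h drug exposure at 37 degree C, CellTiter-Glo.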

[14] = qHTS Screen of the MIPE 4.0 Collection Against Ewings Sarcoma (TC71) (AID 1259253); conditions: TC71 Ewing sarcoma viability, CellTiter-Glo, 48 h; series mostly up to 45.8 µM; note: nearly all actives have a fitted effect of over 40% in size; note: potency is the fitted concentration of half-maximal effect
How it was run: as §2

[15] = Natriuretic polypeptide receptor (hNpr1) antagonism - Pilot counterscreen GloSensor control cell line (AID 1347045; calls by dose curve; note: % is set by controls: 0 for no effect and ±100 for the full control effect); conditions: HEK293 cGMP GloSensor cells, SNP-stimulated luminescence, 20 min; series mostly up to 38.3 µM
How it was run: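 HEK293 cells carrying the GloSensor cGMP sensor (GIP/pGS-40F) were loaded with 2% GloSensor reagent for 2 h, exposed to compounds for 30 min, and then stimulated with 50 uM sodium nitroprusside for 20 min at room temperature.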

[16] = Identifying Small Molecule Inhibitors of Pancreatic Cancer Stem Cells (A278, Adherent) (AID 1259361); conditions: series mostly up to 46.1 µM; note: nearly all actives have a fitted effect of over 35% in size
How it was run: as §3

Row | SMILES | parasite growth, % of control (lower = inhibition) [1] | growth, % of control [2] | cell viability, % of control (lower = more cytotoxic) [3] | viability (% of control) [4] | Potency [5] | Potency [6] | Potency [7] | Potency [8] | Potency [9] | Potency [10] | Potency [11] | Potency [12] | Potency [13] | Potency [14] | Potency [15] | IC50 (viability decrease) [16]
1 | Nc1cccc2c1CN(C1CCC(=O)NC1=O)C2=O (stereo not given) | 127% [at 57.5 µM] | 108% [at 57.5 µM] | 178% [at 92.2 µM] | 101% [at 92.2 µM] | inactive | inactive | inactive | inactive | inactive | inactive | inactive | inactive | inactive |  |  | 
2 | O=c1c(O)c(-c2cc(O)c(O)c(O)c2)oc2cc(O)cc(O)c12 | 111% | 106% | 54.4% | 111% | inactive | inactive |  |  |  |  |  |  |  | inactive | inactive | 
3 | O=P(O)(O)C(O)(Cn1ccnc1)P(=O)(O)O | 94.2% [at 9.64 µM] |  | 109% [at 23.2 µM] | 108% [at 23.2 µM] | inactive | inactive | inactive |  | inactive | inactive |  |  | inactive | inactive |  | 
4 | COc1cc(Nc2c(C#N)cnc3cc(OCCCN4CCN(C)CC4)c(OC)cc23)c(Cl)cc1Cl | 14.7% | 3.88% | 5% | 3.18% | inactive | inactive |  |  |  |  | 26.4 µM (active) |  | inactive | 18.7 µM (active) |  | 23.5 µM (active)
5 | Cc1nc(-c2ccc(OCC(C)C)c(C#N)c2)sc1C(=O)O | 43.1% | 62% | 41.7% | 105% | 5.26 µM (active) and inactive | 4.18 µM (active) | inactive | inactive |  |  |  |  |  |  |  | 
6 | COC(=O)C1=C(C)NC(C)=C(C(=O)OC(C)C)C1c1cccc2nonc12 (stereo not given) | 120% | 99.6% | 131% | 105% | inactive | inactive |  |  | inactive | inactive |  |  |  | 26.4 µM (active) |  | 
7 | CCCCCCCCOc1ccccc1C(=O)Nc1ccc(C(=O)OCC[N+](C)(CC)CC)cc1 | 26.3% | 8.46% | 52.3% | 14.9% | 16.6 µM (active) and inactive | inactive | 16.6 µM (active) |  | inactive | inactive |  |  | inactive |  |  | 
8 | Cc1cccc(C)c1OCC(=O)N[C@@H](Cc1ccccc1)[C@@H](O)C[C@H](Cc1ccccc1)NC(=O)[C@H](C(C)C)N1CCCNC1=O | 16.3% | 3.91% | 28% | 91.4% | inactive | inactive |  |  | inactive | inactive |  |  |  |  |  | 
9 | OC(CN1CCN(c2cccc(Cl)c2)CC1)C(c1ccccc1)c1ccccc1 (stereo not given) | 66% | 47% | 319% | 88.8% | inactive | inactive |  | 16.6 µM (active) |  |  |  |  | inactive |  | inactive | 
